The nature of test [1]: anti-His antibody binders, primary screen, artefact control for SMM control protein annotation, biochemical, small-molecule microarray, 635 nm fluorescence (AID 1128).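 Note: score merges feature fluorescence with signal-to-noise for each printed compound spot.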 The settings on record: anti-His Alexa647 antibody binding, higher = more signal.
Test [2] concerns Human papillomavirus type 1a E7 protein (residues 1-88). Kind of test: HPV1a E7 small-molecule binders, primary screen, biochemical, small-molecule microarray, residues 1-88, 635 nm (AID 1129). To be noted: small-molecule microarray binding, fluorescence 635 nm; higher = more signal.
Test [3] deals with Focal adhesion kinase 1 (Homo sapiens) (UniProt Q05397). Kind of test: small-molecule microarray binders of FAK, primary screen, biochemical, 635/667 nm fluorescence, BSA, DTT (AID 1130).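 Note: composite of spot emission at 667 nm and signal to noise over triplicate slides.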 To be noted: PTK2 binding, 635 nm fluorescence, higher = more signal.
In test [4] the test system is Fibrinogen (Alexa647-labelled). Kind of test: fibrinogen binders on compound microarrays, profiling panel, artefact control for SMM control-protein annotation, biochemical, small-molecule microarray, 635/667 nm fluorescence (AID 1131).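 Note: z-score merges 667 nm fluorescence with per-spot signal-to-noise over triplicate slides.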 The settings on record: fibrinogen-A647 binding fluorescence, higher = more signal.
Test [5] concerns the target Follistatin (Homo sapiens) (UniProt P19883). Kind of test: follistatin binders on small-molecule microarrays, primary screen, biochemical, small-molecule microarray, 635/667 nm fluorescence (AID 1132). The settings on record: FST binding, 635 nm fluorescence, higher = more signal.
Test [6] addresses Fibroblast growth factor 2 (Homo sapiens) (UniProt P09038). As to the kind of experiment: FGF2 binders on small-molecule microarrays, primary screen, biochemical, small-molecule microarray, 635/667 nm fluorescence (AID 1133). The settings on record: small-molecule microarray binding, FGF2, fluorescence 635/667; higher = more signal.
The nature of test [7]: mitochondrial membrane potential change in A549 cells, profiling panel, cell-based, JC-1 fluorescence, basal, 24 h, 100 nL (AID 1138).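 Note: A549 lung adenocarcinoma cells under basal conditions with no added stimulus; test concentration not given here.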 To be noted: higher = more signal.
The test system of a further test is Lefty1. Kind of test: Lefty1 binders on small-molecule microarrays, primary screen, biochemical, small-molecule microarray, 635/667 nm fluorescence (AID 1139). To be noted: small-molecule microarray binding, fluorescence 635/667; higher = more signal.
For test [8], the system named is wheat germ agglutinin (Triticum aestivum), Alexa647-labelled. Kind of test: wheat germ agglutinin binders on compound microarrays, profiling panel, artefact control for SMM control-protein annotation, biochemical, small-molecule microarray, 635/667 nm fluorescence (AID 1140).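 Note: score merges 667 nm feature emission with signal to noise over triplicate slides.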 To be noted: WGA-A647 binding, 635 nm fluorescence, higher = more signal.
Test [9] addresses Luciferin 4-monooxygenase (Photinus pyralis) (UniProt P08659). As to the kind of experiment: firefly luciferase enzyme inhibitors, primary screen, biochemical, luminescence, purified enzyme, 2006 set (AID 1141).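 Note: cell-free assay with purified firefly luciferase at 100 ng per well in PBS; test concentration not given here.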 The settings on record: SteadyGlo luminescence, 30 min, higher = more signal, called active from +8 up or from −8 down.
In test [10] the test system is Wnt5a (protein binding on small-molecule microarray). Kind of test: Wnt5a binders on small-molecule microarray, primary screen, biophysical, 635/667 nm fluorescence (AID 1142).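 Note: fluorescence read at 667 nm with signal to noise per printed feature.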 To be noted: 635 nm fluorescence, higher = more signal.
Test [11] is described as follows: cell viability in Huh7 cells, primary screen, cytotoxicity control for HCV replication inhibitor project, CellTiter-Glo luminescence, basal, 48 h (AID 1143).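 Note: Huh7 hepatoma cells carrying a hepatitis C replication reporter with no stimulus; test concentration not given here.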 The settings on record: Huh7 HCV replicon, higher = more signal, called active from +8 up or from −8 down. For orientation: In ATP-based viability assays light output follows the ATP content of the culture.
Test [12] is described as follows: P. aeruginosa biofilm formation inhibitors, primary screen, PAO1 strain, BacTiter-Glo luminescence, LB-PBS (AID 1144). The settings on record: 12 h, higher = more signal.
Test [13] in a line: CREB reporter modulators without forskolin, primary screen, cell-based, PC12, CRE-LacZ reporter, unstimulated (AID 1145). To be noted: no forskolin, luminescence, 4.5 h, higher = more signal, called active from +8 up or from −8 down.
Test [14] in a line: CREB reporter modulators under forskolin, primary screen, cell-based, PC12, CRE-LacZ reporter, forskolin-stimulated (AID 1146).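 Note: PC12 cells with 6xCRE LacZ reporter stimulated by forskolin 10 µM; beta-galactosidase reporter signal reflecting CREB driven transcription.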 The settings on record: luminescence, 4.5 h, higher = more signal, called active from +8 up or from −8 down.
For test [15], the target named is Streptavidin (Streptomyces avidinii) (UniProt P22629). Kind of test: streptavidin binders on small-molecule microarray, primary screen, artefact control for SMM compound annotation, biophysical, 635/667 nm fluorescence (AID 1147).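 Note: signal reflects streptavidin binding to arrayed compounds as a control protein.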 To be noted: streptavidin binding, higher = more signal.
Test [16] is described as follows: small-molecule binders of probe aInhba, primary screen, biochemical, small-molecule microarray, 635/667 nm fluorescence (AID 1148).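 Note: score merges 667nm spot fluorescence with signal-to-noise for antibody binding to printed compounds.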 The settings on record: higher = more signal.
In test [17] the target is Torsin-1A (Homo sapiens) (UniProt O14656). Kind of test: torsin A binders from cell lysate, primary screen, small-molecule microarray, wild-type, 635/667 nm (AID 1149). To be noted: COS7 hTOR1A-WT lysate, 635 nm fluorescence, higher = more signal.
For test [18] the target is unchanged. As to the kind of experiment: small-molecule binders of mutant TOR1A in lysate, primary screen, cell lysate, small-molecule microarray, COS7 lysate, 635/667 nm fluorescence (AID 1150).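 Note: score pools 667 nm emission and signal to noise measuring lysate protein binding.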 The settings on record: COS7 hTOR1A mutant lysate, 635 nm fluorescence, higher = more signal.
For test [19], the system named is Sonic hedgehog protein (Shh). Kind of test: small-molecule binders of Shh protein, primary screen, biochemical, small-molecule microarray, 635/667 nm fluorescence (AID 1151).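 Note: Shh protein binding to compounds spotted on small-molecule microarray slides; score combines spot fluorescence intensity with signal-to-noise across triplicate slides.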 To be noted: small-molecule microarray binding, 635 nm fluorescence; higher = more signal.

Calls of active or inactive are those of the source. Unless noted, the rule behind the calls is not given here.

Sequence of Focal adhesion kinase 1 (Homo sapiens) (Q05397 whole entry, looked up): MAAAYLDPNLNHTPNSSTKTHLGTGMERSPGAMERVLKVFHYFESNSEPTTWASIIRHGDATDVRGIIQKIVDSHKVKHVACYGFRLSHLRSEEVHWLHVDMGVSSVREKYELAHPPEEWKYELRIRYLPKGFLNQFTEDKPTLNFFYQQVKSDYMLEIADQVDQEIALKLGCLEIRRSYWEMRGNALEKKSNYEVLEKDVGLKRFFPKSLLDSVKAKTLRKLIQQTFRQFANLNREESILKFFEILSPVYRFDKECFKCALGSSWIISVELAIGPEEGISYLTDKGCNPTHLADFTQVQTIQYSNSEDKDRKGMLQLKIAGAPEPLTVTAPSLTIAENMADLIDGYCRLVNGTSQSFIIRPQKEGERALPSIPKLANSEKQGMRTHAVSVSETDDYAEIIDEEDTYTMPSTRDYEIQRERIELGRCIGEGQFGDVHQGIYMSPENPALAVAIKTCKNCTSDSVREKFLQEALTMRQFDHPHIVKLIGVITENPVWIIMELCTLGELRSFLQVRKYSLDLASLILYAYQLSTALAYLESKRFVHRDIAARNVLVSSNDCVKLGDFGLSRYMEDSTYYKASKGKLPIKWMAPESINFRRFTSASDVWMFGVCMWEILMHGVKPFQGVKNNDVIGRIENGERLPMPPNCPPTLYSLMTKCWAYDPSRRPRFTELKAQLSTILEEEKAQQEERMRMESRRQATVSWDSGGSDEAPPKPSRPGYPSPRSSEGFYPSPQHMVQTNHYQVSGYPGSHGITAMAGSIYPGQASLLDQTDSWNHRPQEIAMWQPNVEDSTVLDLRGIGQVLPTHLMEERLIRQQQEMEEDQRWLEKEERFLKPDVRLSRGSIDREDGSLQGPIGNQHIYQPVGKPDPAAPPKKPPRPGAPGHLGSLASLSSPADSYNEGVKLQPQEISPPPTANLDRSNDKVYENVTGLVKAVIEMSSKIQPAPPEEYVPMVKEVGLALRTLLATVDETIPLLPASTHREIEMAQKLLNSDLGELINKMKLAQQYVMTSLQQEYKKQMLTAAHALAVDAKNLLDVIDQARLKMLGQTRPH
Sequence of Luciferin 4-monooxygenase (Photinus pyralis) (P08659 whole entry, looked up): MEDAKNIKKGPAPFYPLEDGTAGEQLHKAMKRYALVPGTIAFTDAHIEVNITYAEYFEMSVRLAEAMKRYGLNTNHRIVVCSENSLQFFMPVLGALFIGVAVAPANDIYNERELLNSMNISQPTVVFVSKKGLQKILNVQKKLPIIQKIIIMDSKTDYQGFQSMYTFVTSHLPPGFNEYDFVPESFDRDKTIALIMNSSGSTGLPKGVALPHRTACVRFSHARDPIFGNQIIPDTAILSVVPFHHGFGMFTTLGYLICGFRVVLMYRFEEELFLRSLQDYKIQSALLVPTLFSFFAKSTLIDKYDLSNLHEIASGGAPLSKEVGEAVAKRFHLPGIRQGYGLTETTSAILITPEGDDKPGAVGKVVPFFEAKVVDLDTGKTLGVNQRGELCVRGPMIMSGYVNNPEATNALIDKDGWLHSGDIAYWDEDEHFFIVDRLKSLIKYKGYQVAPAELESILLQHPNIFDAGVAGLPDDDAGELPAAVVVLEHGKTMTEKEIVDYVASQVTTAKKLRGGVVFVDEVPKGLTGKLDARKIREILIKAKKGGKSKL
Sequence of Torsin-1A (Homo sapiens) (O14656 whole entry, looked up): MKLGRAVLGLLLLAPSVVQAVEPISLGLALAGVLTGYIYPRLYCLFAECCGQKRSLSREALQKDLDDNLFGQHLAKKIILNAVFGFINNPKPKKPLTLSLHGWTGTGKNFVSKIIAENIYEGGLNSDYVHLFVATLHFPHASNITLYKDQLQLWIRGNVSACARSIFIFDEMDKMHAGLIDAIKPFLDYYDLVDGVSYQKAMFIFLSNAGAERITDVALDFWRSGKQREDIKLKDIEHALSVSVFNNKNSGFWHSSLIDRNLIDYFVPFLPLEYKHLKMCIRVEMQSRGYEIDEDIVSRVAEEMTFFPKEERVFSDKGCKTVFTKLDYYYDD
Sequence of Streptavidin (Streptomyces avidinii) (P22629 whole entry, looked up): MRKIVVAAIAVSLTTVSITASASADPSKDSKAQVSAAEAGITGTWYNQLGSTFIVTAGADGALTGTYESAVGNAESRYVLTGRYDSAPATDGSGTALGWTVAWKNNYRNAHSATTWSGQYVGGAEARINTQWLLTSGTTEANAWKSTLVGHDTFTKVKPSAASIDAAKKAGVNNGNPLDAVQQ
Sequence of Follistatin (Homo sapiens) (P19883 whole entry, looked up): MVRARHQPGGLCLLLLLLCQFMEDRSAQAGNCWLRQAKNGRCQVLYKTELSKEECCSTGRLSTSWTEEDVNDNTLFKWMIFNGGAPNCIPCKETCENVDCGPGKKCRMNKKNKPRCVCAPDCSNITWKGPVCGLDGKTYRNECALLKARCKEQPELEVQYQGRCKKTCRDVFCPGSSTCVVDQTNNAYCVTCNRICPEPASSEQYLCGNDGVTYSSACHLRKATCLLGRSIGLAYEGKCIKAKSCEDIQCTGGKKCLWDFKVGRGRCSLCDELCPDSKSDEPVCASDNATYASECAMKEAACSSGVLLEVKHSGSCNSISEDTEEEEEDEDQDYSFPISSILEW
Sequence of Fibroblast growth factor 2 (Homo sapiens) (P09038 whole entry, looked up): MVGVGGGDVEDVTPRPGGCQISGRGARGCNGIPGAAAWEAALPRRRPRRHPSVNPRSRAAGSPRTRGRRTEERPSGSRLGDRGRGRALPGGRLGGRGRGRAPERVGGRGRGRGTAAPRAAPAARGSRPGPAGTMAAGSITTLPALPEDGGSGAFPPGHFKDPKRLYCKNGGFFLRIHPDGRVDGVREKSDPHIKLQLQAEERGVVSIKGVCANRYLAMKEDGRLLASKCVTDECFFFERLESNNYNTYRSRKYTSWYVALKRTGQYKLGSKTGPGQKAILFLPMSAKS

Take `CCCC[C@H]1OB(O)C[C@H]2C1=C(COc1ccccc1)C[C@H]1C(=O)N(C)C(=O)[C@H]12`: the composite z-score is -0.0391 in [1]; 0.0417 in test [2]; -0.281 in test [3]; -0.0052 in test [4]; 1.24 in test [5]; 0.473 in test [6]. In addition, the composite z-score is 0.576 with Lefty1; 0.0686 in [8]; 0.195 in test [10]; -0.385 in [15]; -0.0933 in test [16]; -0.212 with Torsin-1A (Homo sapiens) [17]. Also, the composite z-score was 0.138 with Torsin-1A (Homo sapiens) [18] and 0.853 in [19]. Also, the z-score in [7] is 0.284; in test [9], -0.718 (inactive); in [11], -0.348 (inactive); in test [12], 1.04 (inactive); in test [13], 1.77 (inactive); in test [14], 0.899 (inactive).
Take `C=CCNC(=O)[C@H]1[C@@H]2C(=O)O[C@@H](c3ccccc3)[C@@H](c3ccccc3)N2[C@@H](c2ccccc2OCCO)[C@]12C(=O)Nc1ccc(C#CC3=CCCCC3)cc12`: the composite z-score in [1] amounted to 0.971; in test [2], 1.17; in test [3], 0.26; in test [4] it was 0.783; in test [5], 1.16; in test [6], 1.21. Further, the composite z-score in the test on Lefty1 came out at 0.681; in [8], 0.394; in test [10], 0.291; in test [15] it was 0.0808; in [16], 0.0074; with Torsin-1A (Homo sapiens) [17] it was 1.23. In addition, the composite z-score with Torsin-1A (Homo sapiens) [18] turned out to be 1.14; in test [19], 1.61. Also, the z-score in test [7] was -0.856; in [9], -1.19 (inactive); in test [11], -6.47 (inactive); in test [12] it was 1.64 (inactive); in [13] it was 0.484 (inactive); in test [14], 1.05 (inactive).
On to `C=CCN(Cc1ccccc1)C(=O)C(c1cccs1)N(CCOCCO)C(=O)/C=C\C(=O)O` (stereo not given), for which the composite z-score in test [1] is -0.187; in test [2] it was -0.92; in test [3] it was -0.374; in [4] it was -2.2; in test [5], -2.64; in test [6], -2.43. For the same compound, the composite z-score was -2.47 with Lefty1; -0.47 in test [8]; -1.17 in [10]; -1.28 in test [15]; -0.34 in test [16]; -3.64 with Torsin-1A (Homo sapiens) [17]. Also, the composite z-score with Torsin-1A (Homo sapiens) [18] is -3.08; in test [19] it was -0.933. The z-score in test [7] was 0.316; in [9], -3.93 (inactive); in [11], -0.247 (inactive); in test [12], -1.93 (inactive); in [13] it was -1.58 (inactive); in test [14] it was -0.949 (inactive).
For the compound `COC(=O)[C@@]1(Cc2ccc(OC)cc2)[C@H]2c3cc(C(=O)N(C)C)n(Cc4cccc5ccccc45)c3C[C@H]2CN1C(=O)c1ccccc1`, the composite z-score in test [1] is 1.54; in test [2], 1.26; in [3], 0.306; in [4], 1.02; in test [5], 0.202; in test [6] it was -0.225. The composite z-score came out at 0.566 in the test on Lefty1; 1.03 in test [8]; 1.44 in [10]; 0.697 in test [15]; 0.943 in test [16]; 0.817 with Torsin-1A (Homo sapiens) [17]. The composite z-score in the test with Torsin-1A (Homo sapiens) [18] was 1.14; in [19], 0.659. In addition, the z-score is -0.78 in [7]; 0.629 (inactive) in test [9]; -4.45 (inactive) in [11]; -0.0601 (inactive) in test [12]; 0.0075 (inactive) in test [13]; 0.458 (inactive) in test [14].
With `C[C@]1(C(=O)NC2CC2)c2ccccc2C(=O)N(Cc2cc(C(F)(F)F)cc(C(F)(F)F)c2)[C@H]1c1ccc(CO)cc1`, the composite z-score in test [1] is 1.86; in test [2], 1.11; in test [3], -0.0326; in [4], 0.657; in test [5] it was 1.31; in test [6], 0.998. Moreover, the composite z-score in the test with Lefty1 is 0.539; in test [8] it was 0.772; in [10], 0.46; in [15], 0.0956; in [16] it was 0.225; in the test with Torsin-1A (Homo sapiens) [17] it was 0.372. Besides, the values for the composite z-score (in the test with Torsin-1A (Homo sapiens) [18]; in [19]) were 0.329 and -0.0874, respectively. For the same compound, the z-score in test [7] is 1.73; in [9] it was -1.07 (inactive); in test [11] it was -1.38 (inactive); in test [12], 0.501 (inactive); in [13], -0.825 (inactive); in [14], -1.25 (inactive).

For the origin of these results see PubChem BioAssay.
